The results in this text go back to PubChem BioAssay (NCI).

Test systems include T-47D breast; BT-549 breast; MDA-MB-435 melanoma; SW-620 colon; MCF7 breast; HCT-116 colon; HCC-2998 colon; KM12 colon.
Common to all, as to assay: NCI-60 one-dose screen, 48 h (100 = growth as untreated, 0 = no growth, -100 = all killed)
Settings in all cases: 10 µM unless noted

SMILES strings stand for the structures. Compounds without any hit were thinned out: in the full panel of roughly 83,000, 20% have a hit.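 Each cell line was grown in a 96-well plate and treated with one concentration of compound for 48 hours. Values below 10 were considered active.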 Unmarked numbers belong to inactive results. Calls of active or inactive are those of the source.

Take `O=C(COc1cccc(/C=C2\COc3ccc(Cl)cc3C2=O)c1)c1ccc(Cl)cc1`: the growth in the assay with T-47D breast is 71.9%; in the assay on BT-549 breast it was 84.7%; in the assay on MDA-MB-435 melanoma, 91.2%; in the assay with SW-620 colon, 51%; in the assay on MCF7 breast, 0.286% (active); in the assay with HCT-116 colon, 31.1%. The growth in the assay on HCC-2998 colon was 129%.
On to `COc1nc2c(c(=O)n1C)CN(Cc1ccccc1)C=N2`, for which the growth in the assay on T-47D breast is 67.1%; in the assay on BT-549 breast it was -4.81% (active); in the assay on MDA-MB-435 melanoma, 117%; in the assay with SW-620 colon it was 99.6%; in the assay on MCF7 breast it was 101%; in the assay with HCT-116 colon, 107%. In addition, in the assay on HCC-2998 colon, the growth was 113%.
Regarding `Cc1cc(N2CCCC2)nc(NC2CCCC(Nc3ccnc4cc(Cl)ccc34)C2)n1` (stereo not given), the growth was -35.1% (active) with T-47D breast; -57.9% (active) with BT-549 breast; -92.6% (active) in the assay on MDA-MB-435 melanoma; -58.3% (active) in the assay with SW-620 colon; -13.2% (active) with MCF7 breast; -87.1% (active) with HCT-116 colon. In addition, the growth in the assay with HCC-2998 colon was -40.4% (active).
On to `CCn1c(O)c(/C=N/NC(=O)C(C)c2ccc(CC(C)C)cc2)sc1=S` (stereo not given), for which the growth with T-47D breast is 38%; in the assay on BT-549 breast, 11.5%; in the assay with MDA-MB-435 melanoma it was -44.4% (active); with SW-620 colon, 27.3%; in the assay with MCF7 breast, 20.5%; in the assay with HCT-116 colon, 11.6%. In addition, the growth with HCC-2998 colon is 29.5%; with KM12 colon, 18.7%.
With `O=C1OC(c2ccccc2)C(O)=C1c1ccccc1` (stereo not given), the growth in the assay with T-47D breast was 111%; in the assay with BT-549 breast, 111%; in the assay with MDA-MB-435 melanoma, 105%; in the assay with SW-620 colon it was 110%; in the assay on MCF7 breast, 95.4%; in the assay with HCT-116 colon it was 107%. Besides, the growth in the assay on HCC-2998 colon is 127%; in the assay on KM12 colon it was 95.7%.
Turning to `O=C(/C=C/C=C/c1ccc2c(c1)OCO2)N/N=C\c1ccc(O)cc1O`, the growth is 23.9% in the assay on T-47D breast; 27.3% with BT-549 breast; 32.6% in the assay with MDA-MB-435 melanoma; 26.5% with SW-620 colon; 14.1% with MCF7 breast; 8.67% (active) with HCT-116 colon. For the same compound, the growth in the assay with HCC-2998 colon is 38.9%; in the assay on KM12 colon, 23.4%.
Regarding `COc1ccc(/C=C(\C#N)C(=O)Nc2cccc(Nc3nc(SC)nc(-c4cccc([N+](=O)[O-])c4)c3C#N)c2)cc1OC`, the growth in the assay on T-47D breast is 87%; in the assay with BT-549 breast, 95.9%; in the assay on MDA-MB-435 melanoma, 103%; in the assay with SW-620 colon, 102%; in the assay with MCF7 breast, 70.8%; in the assay on HCT-116 colon, 92.6%. Besides, the figures for the growth with HCC-2998 colon and in the assay with KM12 colon were 114% and 99.1%, respectively.
Consider `O=c1nc2oc3ccc4ccccc4c3cc-2s1`, for which the growth in the assay with T-47D breast was 12.6%; in the assay with BT-549 breast, 49%; with MDA-MB-435 melanoma it was -58.5% (active); with SW-620 colon, 20.8%; in the assay with MCF7 breast, 19.3%; in the assay with HCT-116 colon, 21.1%. In addition, the results for the growth in the assay on HCC-2998 colon and in the assay on KM12 colon were 51.4% and 19.5%, respectively.
For `NC(=O)c1cc(Br)ccc1NC(=O)/C=C/c1ccccc1`, the growth was 36.4% in the assay with T-47D breast; 90.1% with BT-549 breast; -7.27% (active) with MDA-MB-435 melanoma; 29.1% with SW-620 colon; 19.9% in the assay with MCF7 breast; 38% with HCT-116 colon. In addition, the growth with HCC-2998 colon was 64.4%; in the assay on KM12 colon, 20.7%.
Consider `Cn1ccnc1C(=O)/C=C/c1ccc(CC(=O)Nc2ccccc2)cc1`, for which the growth is 15.2% in the assay with T-47D breast; 22.4% in the assay on BT-549 breast; 13.5% with MDA-MB-435 melanoma; 2.2% (active) in the assay on SW-620 colon; 12% in the assay on MCF7 breast; 18.2% in the assay on HCT-116 colon. In addition, the results for the growth with HCC-2998 colon and in the assay on KM12 colon were 29% and 3.7% (active), respectively.
In the case of `CN(C)c1ccc(N=Nc2ccccn2)c(O)c1`, the growth in the assay on T-47D breast is 31.4%; in the assay with BT-549 breast, 37%; with MDA-MB-435 melanoma it was 33.1%; in the assay on SW-620 colon, 26.5%; with MCF7 breast, 17.3%; in the assay with HCT-116 colon it was 24.7%. In addition, the growth in the assay with HCC-2998 colon is 33.6%; in the assay on KM12 colon, 24.5%.
As for `COc1ccc(-c2n[nH]nc2-c2csc3ccccc23)cc1OC`, the growth was 28.5% with T-47D breast; 16.9% in the assay with BT-549 breast; -31.8% (active) in the assay with MDA-MB-435 melanoma; 21.3% with SW-620 colon; 17.1% with MCF7 breast; 22.4% with HCT-116 colon. Moreover, the growth is 72.1% in the assay with HCC-2998 colon and 27.6% in the assay with KM12 colon.
`Cc1cc(C)c2nc3nc(C)cc(C)c3c(N)c2c1`: the growth with T-47D breast was 37.8%; in the assay on BT-549 breast, 56.1%; in the assay on MDA-MB-435 melanoma, 29.5%; with SW-620 colon it was 16.2%; in the assay with MCF7 breast, 8.2% (active); with HCT-116 colon it was 13.9%. The figures for the growth in the assay with HCC-2998 colon and in the assay with KM12 colon were 10.7% and 22.3%, respectively.
Take `Nc1ccc(-c2cc3c(NCc4ccccc4)ncnc3s2)cc1`: the growth is 52.4% in the assay with T-47D breast; 78.2% in the assay with BT-549 breast; 93.7% with MDA-MB-435 melanoma; 105% with SW-620 colon; 72.5% in the assay with MCF7 breast; 95.6% in the assay on HCT-116 colon. Besides, the growth is 92.6% with HCC-2998 colon and 88.6% in the assay on KM12 colon.
As for `Cc1ccc(-c2onc3c(=O)[nH]nc(-c4ccccc4)c23)cc1`, the growth with T-47D breast was 37.1%; in the assay on BT-549 breast it was 40.5%; with MDA-MB-435 melanoma, -34.6% (active); in the assay on SW-620 colon it was 34.7%; in the assay on MCF7 breast, 24%; in the assay on HCT-116 colon, 25.8%. For the same compound, the growth with HCC-2998 colon is 60.5%; in the assay on KM12 colon, 29.3%.
Regarding `Cn1cc(-c2nonc2-c2c[nH]c3ccc(F)cc23)c2cccnc21`, the growth is 16.2% in the assay with T-47D breast; 93.1% in the assay on BT-549 breast; 62.3% in the assay with MDA-MB-435 melanoma; 97.3% in the assay on SW-620 colon; 23.5% with MCF7 breast; 90.9% in the assay with HCT-116 colon. Besides, the growth was 91.8% with HCC-2998 colon and 67.4% in the assay with KM12 colon.
